Records with an inconclusive call do not appear. A number with no mark means an inactive call. The source made the active and inactive calls. Calls follow the shape of the dose curve; as a rule, active = well fitted curve in the direction sought with a large enough effect; inconclusive = small, poorly fitted or top-dose-only effect, or another doubt; inactive = no such curve, though single readings can be large; an effect the other way counts as inactive or inconclusive.
assay: qHTS of pediatric cancer cell lines to identify multiple opportunities for drug repurposing: Confirmatory screen for BT-12 cells (AID 1347112); conditions: BT-12 rhabdoid tumor cells, viability; series mostly up to 45.9 µM; activity change, negative = cytotoxic: at the top concentration; also: nearly all actives have a fitted effect of over 55% in size
How it was run: (§1)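 Cells (500-1,000/well) in growth media were settled 5 h at 37 degrees C, then given compounds for 48 h. Viability was read as CellTiter-Glo luminescence. Primary runs used MIPE at 11 points (0.78 nM-46 µM) and NPC at 8 points (0.59 nM-46 µM); follow-ups used 11 points.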
% is scaled to controls: 0 for no effect and ±100 for the full control effect; potency is read from the fitted curve at half-maximal effect.

Compound	activity change, negative = cytotoxic	Potency
C[C@]12CC[C@@H]3c4ccc(O)cc4C[C@@H](CCCCCCCCCS(=O)CCCC(F)(F)C(F)(F)F)[C@H]3[C@@H]1CC[C@@H]2O (stereo not given in full)	-8.72%	–
NCCCNCCSP(=O)(O)O	1.94% [at 9.58 µM]	–
C[n+]1cc2c3c(ccc2c2ccc4cc5c(cc4c21)OCO5)OCO3	–	3.23 µM (active)
CN1C[C@H](C(=O)N[C@]2(C)O[C@@]3(O)[C@@H]4CCCN4C(=O)[C@H](Cc4ccccc4)N3C2=O)C[C@@H]2c3cccc4[nH]cc(c34)C[C@H]21	-16%	–
CN/C(=C\[N+](=O)[O-])NCCSCc1ccc(CN(C)C)o1	-3.56%	–

assay: qHTS of pediatric cancer cell lines to identify multiple opportunities for drug repurposing: Confirmatory screen for LAN-5 cells (AID 1347113); conditions: LAN-5 neuroblastoma cell viability; series mostly up to 45.9 µM; activity change, negative = cytotoxicity: at the top concentration; outcome: at the top concentration; also: nearly all actives have a fitted effect of over 65% in size
How it was run: as §1

Compound	activity change, negative = cytotoxicity	Potency	outcome
C[C@]12CC[C@@H]3c4ccc(O)cc4C[C@@H](CCCCCCCCCS(=O)CCCC(F)(F)C(F)(F)F)[C@H]3[C@@H]1CC[C@@H]2O (stereo not given in full)	5.56%	–	–
C[n+]1cc2c3c(ccc2c2ccc4cc5c(cc4c21)OCO5)OCO3	–	0.811 µM (active)	–
Nc1nc(N)c2nc(-c3ccccc3)c(N)nc2n1	1.68%	–	–
CN/C(=C\[N+](=O)[O-])NCCSCc1ccc(CN(C)C)o1	–	–	inactive
C[C@]12C=CC(=O)C=C1CC[C@H]1[C@@H]3C[C@@H](O)[C@](O)(C(=O)CO)[C@@]3(C)C[C@H](O)[C@@]12F	–	9.27 µM (active)	–
